This is an account of results in PubChem BioAssay (NCI).

About 83,000 compounds went through this panel and 20% of them were active in at least one assay; those are over-represented in the sample as a whole.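 Treatment: one concentration, 48 hours, 96-well format. Scoring: percent growth, with anything below 10 considered active.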 Unmarked numbers belong to inactive results. The source made the active and inactive calls.

Test in all cases: NCI-60 one-dose screen, 48 h (100 = growth as untreated, 0 = no growth, -100 = all killed)
What all share (details): 10 µM unless noted

Assay [1] concerns MOLT-4 leukemia.
The test system of assay [2] is SR leukemia.
Assay [3] deals with RPMI-8226 leukemia.
The subject of assay [4] is OVCAR-8 ovarian.
Assay [5] deals with OVCAR-5 ovarian.
Assay [6] has as its system OVCAR-4 ovarian.
In assay [7] the test system is SK-OV-3 ovarian.
The test system of assay [8] is IGROV1 ovarian.
Assay [9] concerns OVCAR-3 ovarian.
In assay [10] the test system is HS 578T breast.
In assay [11] the test system is NCI/ADR-RES ovarian.
Assay [12] deals with T-47D breast.
Assay [13] concerns BT-549 breast.
Assay [14] has as its system MDA-MB-435 melanoma.
Assay [15] deals with SW-620 colon.
The subject of assay [16] is MCF7 breast.
Assay [17] deals with HCT-116 colon.
Assay [18] relates to HCC-2998 colon.
Assay [19] relates to KM12 colon.

As to `ClCCN(CCCl)c1ccc(/C=N/Nc2ncnc3nc[nH]c23)cc1`, the growth in [1] is 26.3%; in assay [2] it was 6.32% (active); in assay [3], 91.9%; in assay [4], 80%; in assay [5] it was 124%; in assay [6], 80.3%. In addition, the growth is 82.6% in assay [7]; 28.3% in assay [8]; 98.5% in assay [9]; 151% in [10]; 98.4% in [11]; 59.8% in [12]. Besides, the growth was 95% in assay [13]; 79.9% in assay [14]; 77.6% in assay [15]; 42.5% in assay [16]; 78.4% in [17]; 94.6% in [18]. In addition, the growth in assay [19] is 96.6%.

Regarding `CC(=O)O[C@H](C[C@H](C(C)C)N(C)C(=O)[C@@H](NC(=O)[C@H]1CCCCN1C)C(C)C)c1nc(C(=O)N[C@@H](Cc2ccccc2)C[C@H](C)C(=O)O)c(C(C)C)s1`, the growth in assay [1] was 7.85% (active); in assay [2], 7.04% (active); in assay [3], 17.4%; in assay [4], 6.46% (active); in assay [5], 39.1%; in assay [6] it was 46.9%. Besides, the growth in assay [7] was 27%; in assay [8], 20.6%; in [9], -28.1% (active); in [10], 17%; in assay [11], 0.688% (active); in assay [12], 44%. The growth was -23.3% (active) in assay [13]; -42% (active) in [14]; 27.3% in assay [15]; 15.1% in assay [16]; 3.68% (active) in assay [17]; -2.79% (active) in assay [18]. Moreover, the growth in [19] is 4.51% (active).

`N/C(=N\N=C\c1ccc(-c2ccccc2)cc1)N[N+](=O)[O-]`: the growth in assay [1] is 5.54% (active); in [2], 5.79% (active); in assay [3], 20.1%; in [4], 42.6%; in assay [5], 56.9%; in [6], 61.5%. The growth in [7] was 35.4%; in assay [8], 34.6%; in assay [9], -19.8% (active); in assay [10] it was 44.3%; in assay [11], 19.4%; in [12], 36.1%. In addition, the growth in assay [13] was 52%; in assay [14], -27.4% (active); in assay [15], 20.7%; in [16], 13.6%; in assay [17], 28.7%; in assay [18], 60.9%. The growth in assay [19] is 32.1%.

For `CC(C)=CCc1c(O)c(C(=O)CC(C)C)c(O)c2c(-c3ccccc3)cc(=O)oc12`, the growth in [1] was 38.5%; in [2] it was 41.5%; in assay [3], 8.71% (active); in [4], 47.6%; in assay [5] it was 84.9%; in assay [6] it was 68.7%. The growth in assay [7] is 60.9%; in [8] it was 62.9%; in assay [9], 33.9%; in assay [10] it was 47%; in [11], 35.6%; in [12], 33.4%. In addition, the growth in assay [13] was 30.4%; in assay [14], 57.1%; in assay [15], 48.5%; in [16], 28.3%; in assay [17] it was 36.8%; in assay [18] it was 42.4%. Besides, the growth in [19] is 41%.

Regarding `N#C[Se]CCN1C(=O)c2ccccc2C1=O`, the growth in [1] is 17.4%; in assay [2], 27.7%; in assay [3], 59.5%; in assay [4] it was 30.3%; in [5] it was 41.4%; in assay [6], 67.4%. Also, the growth in assay [7] was 56.4%; in assay [8] it was 26.1%; in assay [9], 39.2%; in [10], 21.9%; in assay [11], 9.97% (active); in [12], 49.9%. For the same molecule, the growth in assay [13] was 34.3%; in [14], 20.8%; in assay [15] it was 23.9%; in [16] it was 25.4%; in [17], 9.26% (active); in assay [18], 53.1%. In assay [19], the growth is 43%.

For `Cc1cc(C)cc(Nc2nc3c(s2)CC[C@@]2(C)C3=CC[C@@H]3[C@@H]2CC[C@]2(C)C(=O)CC[C@@H]32)c1`, the growth in assay [1] was 10.3%; in assay [2] it was 12.5%; in [3], 4.21% (active); in assay [4], 50.4%; in assay [5], 93.3%; in assay [6], 70%. The growth in [7] is 79.8%; in [8], 85.2%; in [9], 23.8%; in [10] it was 58.3%; in assay [11] it was 74.5%; in [12], 28.9%. For the same molecule, the growth is 47.2% in [13]; 72.8% in assay [14]; 37.8% in assay [15]; 16.9% in assay [16]; 6.21% (active) in [17]; 94.2% in assay [18]. Also, the growth in assay [19] was 55.5%.

As to `O=NNc1ccccn1`, the growth in assay [1] is 67.9%; in assay [2] it was 66.7%; in assay [3], 102%; in assay [4] it was 80.3%; in assay [5], 68%; in assay [6], 90.8%. The growth in assay [7] was 90%; in [8], 86.1%; in assay [9] it was 112%; in [10], 89.7%; in assay [11], 75.1%; in assay [12], 97.3%. For the same molecule, the growth was 90% in [13]; 111% in [14]; 47.8% in assay [15]; 71.4% in assay [16]; 44.4% in assay [17]; 86.7% in assay [18]. For the same molecule, the growth in assay [19] is 96.7%.

For `CC(=O)[O][Hg][O]C(C)=O`, the growth in [1] was 84.8%; in assay [2] it was 11.9%; in assay [3], 90.1%; in assay [4], 98.7%; in assay [5], 115%; in assay [6], 94.3%. In addition, the growth is 97.8% in [7]; 53.2% in assay [8]; 34.5% in assay [9]; 106% in assay [10]; 108% in assay [11]; 52.9% in assay [12]. Besides, the growth was 103% in [13]; 85.7% in assay [14]; 85.6% in assay [15]; 55.9% in [16]; 95.7% in [17]; 120% in assay [18]. In addition, the growth in [19] is 87.5%.
